# Shown are actives, neighbours in structure and some others; about 4% of the full set was active somewhere.
# TWEAK Fn14 block – blocks TWEAK-Fn14 interaction in a reporter cell assay; TWEAK-stimulated Fn14 reporter cells, luciferase luminescence, 8 h; inhibition, % at 10 µM; AID 1159606; hit rate 2% among 360,000; in the data active means inhibition above about 50%
# TROY NFkB inh – inhibitors of TROY-dependent NF-kB signaling. Q293 LMP1-TROYcd NF-kB luciferase reporter, 4 h. inhibition, % at 10 µM. hit rate 0.98% among 360,000. AID 1347056;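 active means compounds whose plate-normalised and pattern-corrected inhibition of the luciferase reporter signal at the single screening dose is 50% or more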
# KKLEB tox – counter-screen for CF NF-kB inhibitors: cytotoxicity; activity change (cytotoxicity), % at 5 µM; KKLEB CF airway cells viability, ATPlite luminescence, overnight; stronger effect = lower value; cells stimulated with P. aeruginosa culture filtrate; hit rate 0.36% among 360,000;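 active means corrected activity change at or below -50% at 5 µM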
# Peg3 promoter – inhibitors of Peg3 promoter; HeLa PEG-Prom luciferase reporter, luminescence, overnight; inhibition, % at 20 µM; hit rate 1.7% among 360,000; AID 588405;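 active means inhibition of at least 50% at 20 µM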
# HIF-2a inh – inhibitors of HIF-2a. 786-0 RCC cells HIF-2a reporter, luciferase luminescence, overnight. inhibition, % at 18.8 µM. hit rate 0.72% among 360,000;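 active means inhibition of the luminescence signal of 40% or more relative to plate controls, in a single-dose primary screen at 18.75 µM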
# CF NFkB inh – blocks PAF-induced NF-kB reporter in cystic fibrosis cells. KKLEB NF-kB-GFP reporter, GFP fluorescence overnight. inhibition, % at 5 µM. hit rate 0.86% among 360,000. AID 588850;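 active means at least 50% inhibition at 5 µM, scaled per plate between neutral and stimulator controls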;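 further: PAF is a Pseudomonas aeruginosa culture filtrate used as stimulus; plate controls were PAF-stimulated DMSO wells for no effect and unstimulated DMSO wells for full effect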
# Starred values were filed as active, the others as inactive.
SMILES,TWEAK Fn14 block,TROY NFkB inh,KKLEB tox,Peg3 promoter,HIF-2a inh,CF NFkB inh
CCOC(=O)CC(=O)Nc1ncnc2c1C(c1ccccc1)c1c(ccc3ccccc13)O2 (stereo not drawn),-11.2,36.9,-10.5,13.7,28.3,-44.0
O=C(Nc1ccc2c(c1)OCCO2)c1ccccc1F,53.3*,8.2,-5.5,-60.3,-52.4,-14.5
Cc1nc2ccc(NC(=O)N3CCCCC3)cc2nc1C,21.0,50.4*,-5.6,-178.7,-115.0,3.4
CCN(CC)CCn1c(=N)n(CC(=O)c2ccc(Br)s2)c2ccccc21,0.0,1.9,-11.4,79.5*,7.8,8.7
COc1cc(CCC(=O)Nc2ccc(C)c(S(=O)(=O)N3CCCCCC3)c2)cc(OC)c1OC,51.3*,33.8,-7.2,40.4,8.3,-6.0
CCOC(=O)c1ccccc1NC(=O)C1CCN(c2ncnc3sc(C)c(C)c23)CC1,-22.2,1.3,-12.3,16.5,-0.3,25.5
COC(=O)C1(C)CCc2c(ccc3ccccc23)C1=O (stereo not drawn),-28.2,-77.3,-2.1,-92.7,-180.1,-9.2
CC(C)(C)n1nnnc1C(c1cccc(C#N)c1)N1CCCc2ccccc21 (stereo not drawn),50.2*,38.1,0.9,20.6,11.6,5.1
c1ccc(OCCn2cnc3ccccc32)cc1,-28.1,-25.4,12.9,-29.8,-46.4,-3.1
CCC(=O)N1CCN(c2ccccc2NC(=O)COc2cc(C)ccc2C(C)C)CC1,-7.2,8.5,-3.2,52.0*,4.6,8.1
Cc1nc2ccccc2c(=O)n1/N=C/c1c(O)ccc2ccccc12,4.9,-5.7,2.9,8.6,-6.3,8.5
Cc1ccc(Cc2c(-c3ccc(C)cc3)nc3c(C)cc(Br)cn23)cc1,7.9,-22.1,-8.7,-7.0,-11.5,43.3
NC(Cc1ccc(C(F)(F)F)cc1)c1csc(NC(=O)NCCc2ccccc2)n1 (stereo not drawn),-4.9,4.2,-31.8,108.7*,3.4,35.5
CCOc1cccc(C(=O)Nc2cccc(-c3nnc(-c4ccc(C)cc4)o3)c2)c1,-55.2,5.3,-67.9*,12.4,0.7,56.8*
C=C1CCC[C@]2(C)C[C@H]3OC(=O)C(CNC(CC)CO)[C@H]3CC12 (stereo partly drawn),57.2*,3.5,-0.9,-60.0,18.8,37.1
COc1ccc(-n2c(SCC(=O)N3CCOCC3)nc3ccccc3c2=O)cc1,10.1,-9.1,0.9,15.4,16.1,-0.5
CCCCn1c(N)c(N(CC)C(=O)COc2ccc(C#N)cc2)c(=O)[nH]c1=O,18.8,-2.0,-7.3,2.2,-1.7,13.0
O=C1/C(=C\c2ccc([N+](=O)[O-])cc2)CCc2ccccc21,86.1*,55.4*,-49.6,-128.3,-121.1,2.8
Cc1nn(Cc2cccc(F)c2)c(C)c1NC(=O)c1ccc(COc2ccccc2Cl)cc1,69.8*,44.1,10.0,31.0,-59.0,-11.2
CCc1nnc(NC(=O)C2CCN(c3ncnc4sc(C)c(C)c34)CC2)s1,-0.1,20.8,-11.8,4.2,13.5,35.5
O=C(Cc1cc(=O)[nH][nH]1)N/N=C/C=C/c1ccccc1,61.5*,2.9,0.7,-20.0,-9.2,5.4
CCN(CC)c1ccc(-c2nn3c(-c4ccccc4OC)nnc3s2)cc1,-77.1,20.2,-47.6,21.5,27.5,53.3*
Cc1nc(Nc2ccc(C(=O)O)cc2)sc1-c1ccccc1,93.4*,56.5*,6.0,10.9,-30.4,25.1
NC(=O)c1cc(S(=O)(=O)N2CC=C(c3ccccc3)CC2)cs1,0.5,-2.1,0.0,3.4,11.2,-10.0
CC(=O)Nc1ccc(S(=O)(=O)NC2=NCN(c3ccc([N+](=O)[O-])cc3)CN2)cc1,16.4,-7.1,-9.3,6.2,4.3,-7.7
SMILES,TWEAK Fn14 block,TROY NFkB inh,KKLEB tox,Peg3 promoter,HIF-2a inh,CF NFkB inh
CC(C)(C)NC(=O)COC(=O)c1ccc(NC(=O)CC#N)cc1,-0.1,-0.8,-7.0,-2.3,9.8,6.2
COc1ccccc1CN(C)C(=O)c1cc(C)nc2ccccc12,8.2,13.0,2.7,12.6,16.0,18.4
CCOc1ccc(C(C)=O)cc1COc1cccnc1[N+](=O)[O-],39.2,60.2*,-23.8,18.9,22.1,18.8
Nc1nnc(CSCc2ccc(Cl)cc2)s1,-18.6,-10.3,10.8,3.0,-23.2,-40.4
Oc1c(Cl)cc(Cl)cc1C=Nc1ccc2c(c1)OCCO2,75.2*,62.9*,3.1,-34.0,15.5,6.0
COc1ccc(NC(=O)C2(C)CCN2Cc2ccc(OC)c3ccccc23)cc1OC (stereo not drawn),-9.6,4.5,-9.6,9.7,-20.0,32.0
CCOC(=O)c1cc(-c2cccc([N+](=O)[O-])c2)on1,14.5,-6.2,-11.9,6.2,13.6,-3.0
O=C(NCc1nc2ccccc2[nH]1)C1=C[C@@H](c2ccc(Br)cc2)C[C@@H](OCc2ccc(CO)cc2)O1,22.0,10.6,4.8,23.3,19.4,-9.9
Cc1ccc(CS(=O)Cc2ccc(C(=O)NC3CCC(C)CC3)o2)cc1 (stereo not drawn),-2.4,0.2,28.0,-2.7,-14.9,-14.3
CC(=O)N(CCN(C(C)=O)c1ccccc1)c1ccccc1,3.0,-9.6,-1.7,-1.4,8.7,3.6
CCOC(=O)Cc1csc(NC(=O)CSc2nc(=O)[nH]c3c2CCCC3)n1,15.0,13.1,5.9,20.4,5.7,-7.7
CC1(C)CC(=O)c2sc(NC(=O)C(C)(C)C)nc2C1,-4.8,-39.6,-11.5,-137.0,-210.9,6.1
CC(O)(c1cccc(F)c1)c1nc(-c2cnc3ccccc3c2)cs1 (stereo not drawn),28.6,-0.1,1.2,-165.2,-186.2,8.2
CN(C)CCOc1ncnc2c1oc1ccccc12,-11.5,-13.1,-4.4,7.9,-15.8,-17.8
CCCCNC(=O)COC(=O)c1c2c(nc3ccccc13)CCC2,24.4,10.2,-15.1,10.2,13.5,-5.4
CC1(C)c2[nH]c3ccccc3c2C[C@@H]2C(=O)N(Cc3ccccc3Cl)C(=O)N21,50.8*,30.1,-2.7,-8.6,-28.4,16.6
O=C(Nc1ccc2c(c1)OCCO2)c1ccccn1,78.8*,57.4*,-11.5,42.0,-69.6,11.4
COc1ccc(CCNC(=O)c2ccccc2NC(=O)CN2CCN(c3ccccc3O)CC2)cc1,40.6,24.0,0.6,52.0*,14.0,-7.3
Cc1ccccc1C(=O)NC1CCN(C(=O)NC2CCCCC2)CC1,53.2*,3.3,-5.9,-3.6,9.4,0.9
O=C(CN1C(=O)NC2(CCCc3ccccc32)C1=O)NC1CCCCC1 (stereo not drawn),4.8,-3.1,-17.2,0.9,12.2,12.5
CC(C)c1ccc(CC(=O)N2CCC2(C)C(=O)Nc2ccc3c(c2)OCCO3)cc1 (stereo not drawn),51.2*,44.6,-2.1,17.3,26.2,3.1

# Compound activity: PubChem, Sanford-Burnham Center for Chemical Genomics
